Measurements taken from the supplement of paper PMC9023506.
Structures can show the parent of a compound that is named as a salt.

Each compound was assayed on Danio rerio larvae (5 dpf) (assay: habituation to 1-s acoustic pulses, difference vs DMSO (percentage points (treated minus DMSO)); higher = more of the behaviour than the DMSO vehicle control). Conditions: 10 µM; exposure time: 3 h pre-incubation + 3 h imaging.
Protocol: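 5-dpf wild-type zebrafish larvae were imaged in 96-well plates. They were treated with 190 Tocris FDA-approved drugs at 10 µM (1 µl/ml DMSO) for 3 h before and 3 h during imaging at 28.5 °C, 48 larvae per drug. Automated image analysis gave % time moving and optomotor responses. Values are drug group mean minus DMSO vehicle mean (n=844), in percentage points, for 10 behaviours.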

Row | Compound | habituation to 1-s acoustic pulses
1 | C=CCN1C[C@H](C(=O)N(CCCN(C)C)C(=O)NCC)C[C@@H]2c3cccc4[nH]cc(c34)C[C@H]21 [Cabergoline] | 3.78
2 | Cc1cccc([C@H](C)c2c[nH]cn2)c1C [Dexmedetomidine hydrochloride] | -9.7
3 | N[C@@H]1C[C@H]1c1ccccc1 [Tranylcypromine hydrochloride] | -0.45
4 | COc1cc2c(cc1OC)C1CC(=O)C(CC(C)C)CN1CC2 (configuration not stated) [Tetrabenazine] | 1.65
5 | COc1ccc(C(CN(C)C)C2(O)CCCCC2)cc1 (configuration not stated) [Venlafaxine hydrochloride] | -6.08
6 | CCN(C)C(=O)Oc1cccc([C@H](C)N(C)C)c1 [Rivastigmine tartrate] | -1.77
7 | O=c1[nH]c2ccccc2n1C1CCN(CCCC(c2ccc(F)cc2)c2ccc(F)cc2)CC1 [Pimozide] | -6.41
8 | CC(O)(CS(=O)(=O)c1ccc(F)cc1)C(=O)Nc1ccc(C#N)c(C(F)(F)F)c1 (configuration not stated) [Bicalutamide] | -5.47
9 | CC(C)C[C@H]1C(=O)N2CCC[C@H]2[C@]2(O)O[C@](NC(=O)[C@@H]3C=C4c5cccc6[nH]c(Br)c(c56)C[C@H]4N(C)C3)(C(C)C)C(=O)N12 [Bromocriptine mesylate] | -3.22
10 | CC[C@@H](C(N)=O)N1CCCC1=O [Levetiracetam] | -2.74
11 | CN1C[C@H](C(=O)N[C@]2(C)O[C@@]3(O)[C@@H]4CCCN4C(=O)[C@H](Cc4ccccc4)N3C2=O)C[C@@H]2c3cccc4[nH]cc(c34)C[C@H]21 [Dihydroergotamine mesylate] | 1.85
12 | C=C1C[C@@H]2[C@H](CC[C@]3(C)C(=O)CC[C@@H]23)[C@@]2(C)C=CC(=O)C=C12 [Exemestane] | -0.223
